Measured values as given in PubChem BioAssay AID2013 (Sanford-Burnham Center for Chemical Genomics, 2009).
Out of some 290,000 compounds screened, about 370 (0.13%) were called active. The list comes from a sample in which actives are over-represented; it also holds similar structures and randomly drawn compounds. Results with a measured potency or affinity are listed apart. A number with no mark means an inactive call.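 How the source made its calls: active means spots per cell inhibited over 60%, with over 100 cells counted and total cytoplasm intensity under 500,000; inconclusive means wells with under 100 cells, flagged as likely toxic; inactive means the rest.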

Each compound was assayed against G-protein coupled receptor 55 (Homo sapiens) (UniProt Q9Y2T6) (assay: inhibition of LPI-stimulated GPR55 beta-arrestin translocation – imaging, U2OS, beta-arrestin-GFP, LPI agonist, primary screen (AID 2013;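 further: U2OS cells stably carrying GPR55 and arrestin-GFP stimulated by 5 µM LPI near EC80; imaged beta-arrestin-GFP aggregate spots per cell after agonist stimulation; plate controls were LPI-stimulated DMSO wells for no effect and DMSO wells without LPI for full effect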)). Details: LPI antagonism, at 10 µM, stronger effect = higher value.
Sequence of G-protein coupled receptor 55 (Homo sapiens) (Q9Y2T6 whole entry, looked up): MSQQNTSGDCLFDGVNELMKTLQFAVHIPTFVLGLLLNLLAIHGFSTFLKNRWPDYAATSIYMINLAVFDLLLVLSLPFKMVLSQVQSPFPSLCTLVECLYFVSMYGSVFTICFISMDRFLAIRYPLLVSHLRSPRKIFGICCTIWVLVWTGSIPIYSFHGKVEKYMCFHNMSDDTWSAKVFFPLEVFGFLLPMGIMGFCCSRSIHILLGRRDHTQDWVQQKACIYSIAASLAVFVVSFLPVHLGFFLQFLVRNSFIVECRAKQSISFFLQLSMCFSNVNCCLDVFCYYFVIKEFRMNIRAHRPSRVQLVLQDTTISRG

Point of comparison: `COc1ccc(S(=O)(=O)N2CCCOC2CNC(=O)C(=O)NCc2cccnc2)cc1` (stereo not given), inhibition 13.9%. Against it:
- CCC(=O)N1c2ccc(S(=O)(=O)NCCc3ccc(OC)c(OC)c3)cc2CC1C (stereo not given) — lower, -31.8%
- COc1ccc(S(=O)(=O)N2CCCOC2CNC(=O)C(=O)NCc2ccccc2F)cc1C (stereo not given) — higher, 22%
- Cc1[nH]nc(SCC(=O)N2CCCCC2)c1[N+](=O)[O-] — lower, -23.3%
- O=C(COc1ccccc1F)NCC(c1ccco1)N1CCCC1 (stereo not given) — higher, 24.1%
- Nc1c(O)ccc2c1C(=O)c1ccccc1C2=O — lower, -0.3%
- O=C1C(=O)c2ccc(-c3ccccc3)cc2-c2ccccc21 — lower, -5.5%
- COc1ccc(N=Nc2nc(-c3ccccc3)c(-c3ccccc3)[nH]2)cc1 — higher, 19%
- Oc1ccccc1N=Nc1nc(-c2ccccc2)c(-c2ccccc2)[nH]1 — higher, 15.7%
- CCOC(=O)N1CCN(C(=O)C2CCC(CNS(=O)(=O)c3ccccc3)CC2)CC1 (stereo not given) — higher, 14.3%
- O=C(c1ccco1)N1N=C(c2cccs2)CC1c1ccccc1O (stereo not given) — higher, 39.4%
- COc1ccc(C(=O)N2N=C(c3cccs3)CC2c2ccccc2O)cc1 (stereo not given) — higher, 54.1%
- C/C(=N/NC(=O)CNC(=O)c1cccnc1)c1cccc([N+](=O)[O-])c1 — lower, -4.3%
- CN1CCN(CCCNC(=O)c2ccc(/C=C3\Sc4ccccc4N(Cc4ccc(F)cc4)C3=O)cc2)CC1 — lower, 6.1%
- CCN1CCN(CCNC(=O)c2ccc(/C=C3/Sc4ccccc4N(Cc4cccc(Cl)c4)C3=O)cc2)CC1 — lower, 7.6%
- CCOc1ccc(Cl)cc1CSc1n[nH]c(C)n1 — lower, -12.3%
- Cc1nnsc1Sc1ccccc1C(=O)O — lower, -7.1%
- COc1cccc(-n2c(=O)c3sccc3n(CC(=O)NC3CCCCC3)c2=O)c1 — lower, -10.7%
- CC(C)NC(=S)NN(c1ccccc1)c1ccccc1 — lower, 11.8%
- CNC(=S)NN(c1ccccc1)c1ccccc1 — lower, 5.4%
- CC(C)CCNC(=O)CN(Cc1ccc(F)cc1)C(=O)CCC(=O)Nc1ccccn1 — lower, 4.6%
- CCOC(=O)c1c(-c2ccccc2)oc2ccc(O)cc12 — lower, -6%
- CCOC(=O)c1c(C)oc2ccc(O)cc12 — lower, 3.1%
- Cc1cc(NC(=O)C2C3C(=O)N(Cc4ccc(Cl)cc4)C(C(=O)NC4CCCCC4)C34C=CC2(C)O4)no1 (stereo not given) — lower, 9.6%
- CC(C)n1cnc2c(Nc3ccc(C(=O)O)cc3)nc(Cl)nc21 — lower, 8.9%
- O=C(CSc1n[nH]c(-c2cc(Cl)ccc2Cl)n1)NCCN1C(=O)CSC1=O — lower, 2.2%
- Cc1ccc(NC(=S)N(CCCN2CCOCC2)Cc2ccccn2)cc1 — lower, 9.5%
- COc1ccc(NC(=S)N(CCCN2CCOCC2)Cc2ccccn2)cc1 — lower, -18.2%
- O=C(c1cc(C2CC2)nc2ccc(Br)cc12)N1N=C(C(F)F)CC1(O)C(F)F (stereo not given) — lower, 9.1%
- O=S(=O)(c1ccc(Br)cc1)c1nc(-c2ccco2)oc1NCC1CCCO1 (stereo not given) — lower, -16.8%
- CC(C)(C)c1csc(NC(=O)CSc2nc3ccccc3c(=O)[nH]2)n1 — lower, -12.6%
- Cc1ccc2nc3nc(NCC4CCCO4)c(C(=O)NC4CCCC4)cc3c(=O)n2c1 (stereo not given) — lower, 0.8%
- CCNc1nc2nc3ccc(C)cn3c(=O)c2cc1C(=O)NCC1CCCO1 (stereo not given) — lower, 7.3%
- Cc1ccc(NC(=O)CSc2nnc3n2CCCCC3)cc1 — lower, 4.6%
- Cc1cccc2c1CC(C)(C)NC2=C(C#N)C#N — lower, 5%
- CC(Nc1c([N+](=O)[O-])c(=O)oc2ccccc12)c1ccccc1 (stereo not given) — lower, 10.5%
- CC(Nc1c([N+](=O)[O-])c(=O)oc2ccccc12)C(Cl)c1ccccc1 (stereo not given) — higher, 22%
- O=C(O)CC/C(=N\NC(=O)CNC(=O)/C=C/c1ccccc1)c1ccccc1 — lower, 2.6%
- Cc1cc(C)n(CC(=O)N/N=C/c2cccs2)n1 — lower, 7.5%
- CCOc1ccccc1C1c2[nH]c3ccccc3c2C[C@H]2C(=O)N(C3CCN(Cc4ccccc4)CC3)CC(=O)N12 (stereo not given in full) — lower, -0.7%
- CCC(=O)NC(Nc1sc2c(c1C(=O)OC)CCC2)C(Cl)(Cl)Cl (stereo not given) — lower, -15.1%
- COC(=O)c1c(NC(NC(=O)CC(C)C)C(Cl)(Cl)Cl)sc2c1CCC2 (stereo not given) — higher, 60%
- COC(=O)c1c(NC(NC(C)=O)C(Cl)(Cl)Cl)sc2c1CCCC2 (stereo not given) — lower, 13.5%
- COC(=O)c1c(NC(NC(=O)C(C)C)C(Cl)(Cl)Cl)sc2c1CCC2 (stereo not given) — lower, -7.5%
- CN(C)S(=O)(=O)NCCNC(=O)c1cc(OCC(F)(F)F)ccc1OCC(F)(F)F — lower, -3.8%
- COc1cccc2c1OCC(CN1CCN(Cc3ccccc3F)C(CCO)C1)=C2 (stereo not given) — lower, 8.5%
- Cc1cccc(NC(=S)N2CCC(NC(=O)c3ccco3)CC2)c1 — lower, 7.3%
- COc1ccccc1CNC(=O)C1CCN(S(=O)(=O)c2ccc(-n3cnnn3)cc2)CC1 — lower, 1%
- Cc1ccc(S(=O)(=O)N(C)c2ccc(C(=O)NCc3cccnc3)cc2)cc1 — lower, 11.2%
- Cc1cc(N)n2nc(C)c(-c3ccccc3)c2n1 — lower, -2.4%
- Cc1cc(C)n2nc(-c3ccccc3)c(-c3ccccc3)c2n1 — lower, 7.9%
- COc1cccc(NC(=O)C23CCC(C)(C(=O)O2)C3(C)C)c1 (stereo not given) — lower, -7.9%
- Cc1csc(SCC(=O)Nc2sccc2C(N)=O)n1 — lower, 2.4%
- CCOC(=O)CC1C(=O)NCCN1c1nc2ccc(C)cn2c(=O)c1/C=C1\SC(=S)N(CC(C)C)C1=O (stereo not given) — higher, 26.9%
- CCCN1C(=O)/C(=C/c2c(N3CCNC(=O)C3CC(=O)OC)nc3c(C)cccn3c2=O)SC1=S (stereo not given) — higher, 46.4%
- CCOC(=O)CC1C(=O)NCCN1S(=O)(=O)c1ccc(C)cc1 (stereo not given) — lower, 6.6%
- CCCN1C(=O)/C(=C/c2c(NCCCOCC)nc3c(C)cccn3c2=O)SC1=S — lower, 8%
- CSc1ccccc1C(=O)NCc1cccnc1 — lower, -2.4%
- C=CCn1c(SCC(=O)Nc2ccc(F)cc2F)nc2c([nH]c3ccccc32)c1=O — lower, -3.4%
- CCC(NS(=O)(=O)c1ccc2c(c1)NC(=O)C(C)C(=O)N2)c1cccs1 (stereo not given) — lower, 1%
- CC/C(=N/N=C(\CC)c1ccccc1)c1ccccc1 — higher, 20.4%
- COc1ccccc1N1CCN(C(=O)c2cc3c(s2)CCCCC3)CC1 — lower, 6.6%
- c1ccc(CN2CCC(Nc3nc(-c4ccccc4)nc4ccccc34)CC2)cc1 — higher, 31%
- c1ccc(CN2CCC(Nc3nc(-c4cccnc4)nc4ccccc34)CC2)cc1 — higher, 21.2%
- N#CCC(=O)Nc1ccc(C(=O)OCC(=O)Nc2ccccc2-c2ccccc2)cc1 — lower, 6.7%
- CC(=O)Nc1ccc(C(=O)OCC(=O)Nc2ccccc2Sc2ccccc2)cc1 — higher, 16.2%
- Cc1ccc(S(=O)(=O)N2CCN(c3nc(C(C)C)c4c(c3C#N)CC(C)(C)OC4)CC2)cc1 — lower, 2.3%
- Cc1nc(N2CCOCC2)c(C#N)c2c1COC(C)(C)C2 — lower, -9%
- COc1cc(C2c3c(oc4cc(C)c(C)cc4c3=O)C(=O)N2c2cc(C)ccn2)ccc1O (stereo not given) — lower, 2.8%
- COc1cc(C2c3c(oc4ccc(C)cc4c3=O)C(=O)N2c2cc(C)ccn2)cc(OC)c1OC (stereo not given) — higher, 17.6%
- COc1cccc(-c2cc(=O)c3cc(NC(=O)c4ccc(Cl)cc4)ccc3[nH]2)c1 — lower, -2.5%
- O=C(c1cccc(Oc2ccc([N+](=O)[O-])cc2Cl)c1)N1CCOCC1 — lower, -4.4%
- O=C(c1ccc(Oc2ccc([N+](=O)[O-])cc2Cl)cc1)N1CCCC1 — lower, -12.4%

For `CCN1CCN(CCNC(=O)c2ccc3c(c2)N(Cc2ccc(F)cc2)C(=O)/C(=C/c2ccccc2)S3)CC1`, the inhibition was 70.3% (active).
`C=CCNC(=O)c1cc2c(=O)n3cc(C)ccc3nc2nc1NCC1CCCO1` (stereo not given) was tested, and the inhibition was 93.3% (active).
`COC(=O)c1c(NC(NC(=O)C(C)C)C(Cl)(Cl)Cl)sc2c1CCCC2` (stereo not given) was tested, and the inhibition was 76.3% (active).
`CCOC(=O)CC1C(=O)NCCN1c1nc2ccc(C)cn2c(=O)c1/C=C1\SC(=S)N(C(C)CC)C1=O` (stereo not given) was tested, and the inhibition was 70.2% (active).
In the case of `CCCN1C(=O)/C(=C/c2c(N3CCNC(=O)C3CC(=O)OCC)nc3c(C)cccn3c2=O)SC1=S` (stereo not given), the inhibition is reported as 88.9% (active).
With `c1ccc(CN2CCC(Nc3nc(-c4cccs4)nc4ccccc34)CC2)cc1` the inhibition was 84.6% (active).
With `COc1ccc(C2c3c(oc4ccc(C)cc4c3=O)C(=O)N2c2cc(C)ccn2)cc1OC` (stereo not given) the inhibition was 86.9% (active).
